Results: PubChem BioAssay (EPA / NIEHS)
Where “and” joins values, the source holds several entries; their conditions need not be identical. Identical values can stand only once. Records with an inconclusive call do not appear. Calls of active or inactive are those of the source. Rule for the calls, unless noted: active = hit-call score of the fitted dose curve at least 0.9, where 1 is the maximum; inconclusive = response in the unintended direction; inactive = score below 0.9.

Assays:
[1] = tested on: Thyroperoxidase (TPO), gene 54314; assay: CCTE_Simmons_AUR_rTPO: CCTE's Amplex UltraRed Assay for Thyroperoxidase (TPO) Inhibition, Simmons Lab (AID 2283662);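 note: potency for loss of signal meaning inhibition of peroxidase activity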
In short: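 Cell-free peroxidase activity assay using rat thyroid gland microsomes with excess H2O2 (300 uM) and 25 uM Amplex UltraRed. Compounds tested from 5 nM to 87.5 uM; fluorescence measured after 30 min at 37C, analysed relative to DMSO baseline.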

[2] = CCTE_Simmons_CellTiterGLO_HEK293T: Viability Assessment in CCTE's Assays for Thyroperoxidase (TPO) Inhibition, Simmons Lab (AID 2283665);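 for AC50: cells exposed to compound for 24 h before readout; actives reduce ATP signal below DMSO vehicle meaning cytotoxicity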
In short: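 ATP depletion measured in HEK293T cells after 24 h dosing (8 concentrations, 5 nM–87.5 uM final; DMSO 0.5%) using CellTiter-Glo luminescence; curves fit for loss of signal against DMSO baseline.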

[3] = Tanguay_ZF_120hpf_SWIM_legacy: (Legacy) Oregon State University Tanguay Lab 120 Hour Post-fertilization zebrafish Assay for Swim Bladder Malformation (AID 2283654);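 note: swim bladder malformation in each larva scored yes or no under brightfield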
In short: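 Static waterborne exposure of single dechorionated Tropical 5D zebrafish embryos, 6–120 hpf, 28C, 0.64% DMSO final. Read-out: swim bladder malformation, present/absent, relative to DMSO negative control; trimethyltin chloride 5uM served as positive control.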

[4] = Tanguay_ZF_120hpf_TRUN_legacy: (Legacy) Oregon State University Tanguay Lab 120 Hour Post-fertilization zebrafish Assay for Truncated Body (AID 2283655)
In short: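 Single dechorionated zebrafish embryos received test chemical from 6 hpf in 0.64% DMSO, kept at 28C. At 120 hpf, brightfield inspection noted any truncated body.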

[5] = Tanguay_ZF_120hpf_ActivityScore_legacy: (Legacy) Oregon State University Tanguay Lab 120 Hour Post-fertilization zebrafish Assay Score for Activity (AID 2283742);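 for AC50: dechorionated Tropical 5D wild-type zebrafish embryos held singly per well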
In short: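 In this whole-embryo screen, dechorionated zebrafish were exposed from 6 hpf until 120 hpf at 28C under a 0.64% DMSO vehicle. Developmental malformations and death were recorded by brightfield microscopy as binary endpoints.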

[6] = Tanguay_ZF_120hpf_NC_legacy: (Legacy) Oregon State University Tanguay Lab 120 Hour Post-fertilization zebrafish Assay for Notochord and Tail Malformation (AID 2283656)
In short: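 Binary notochord-distortion calls, made by brightfield inspection, form the read-out; activity is fitted in the positive direction against DMSO. Exposure ran statically from 6 to 120 hpf at 28C with 0.64% DMSO.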

[7] = Tanguay_ZF_120hpf_TR_legacy: (Legacy) Oregon State University Tanguay Lab 120 Hour Post-fertilization zebrafish Assay for Touch Response (AID 2283667)
In short: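 Readout is presence or absence of touch response in 120 hpf zebrafish larvae, assessed by brightfield observation after continuous static exposure at 28C. Final vehicle was 0.64% (vol/vol) DMSO.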

[8] = CCTE_Padilla_ZF_144hpf_TERATOSCORE: (Legacy) CCTE's 144 Hour Post-fertilization zebrafish Assay Teratoscore, Padilla Lab (AID 2283679; active = hit-call score of the fitted dose curve at least 0.9, where 1 is the maximum; inactive = score below 0.9;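 for AC50: zebrafish embryos with chorions exposed by immersion from 6-8 hpf to 5 dpf with daily renewal; teratogenicity score from eye scoring of death hatching and malformations at 144 hpf; higher score means more developmental defects relative to DMSO baseline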)
In short: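 Larvae scored by eye at 144 hpf for death, hatching and malformations after a day in clean Hanks'. Before that, daily-renewed exposure at 80 uM (0.4% DMSO, 26C) from roughly 6-8 hpf through 5 dpf, 4 embryos per chemical.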

[9] = STM_H9_OrnithineISnorm_perc: Stemina devTOX quickPredict H9 human embryonic stem cell (hESC)-based Assay for Ornithine (ORN) Metabolite Biomarker, Normalized (AID 2283712; active = hit-call score of the fitted dose curve at least 0.9, where 1 is the maximum; inactive = score below 0.9;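 note: ornithine released into spent medium during last day measured by mass spectrometry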)
In short: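 Metabolite endpoint from spent media of pluripotent H9 cells treated 72 h with daily re-feeding; ornithine measured by UPLC-HRMS against its 13C spike-in and referenced to the median 0.1% DMSO vehicle response.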

[10] = STM_H9_CystineISnorm_perc: Stemina devTOX quickPredict H9 human embryonic stem cell (hESC)-based Assay for Cystine (CYSS) Metabolite Biomarker, Normalized (AID 2283713; active = hit-call score of the fitted dose curve at least 0.9, where 1 is the maximum; inactive = score below 0.9)
In short: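 Normalized cystine level in conditioned medium from the final 24h of a 72h treatment of pluripotent H9 cells (daily media and compound renewal). Quantified by UPLC-HRMS with C13-labeled internal standard; scaled to median of 0.1% DMSO vehicle wells.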

[11] = STM_H9_OrnCyssISnorm_ratio: Stemina devTOX quickPredict H9 human embryonic stem cell (hESC)-based Assay for Ornithine (ORN):Cystine (CYSS) Ratio (AID 2283714)
In short: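 H9 hESC, 72h, q24h re-dose; last-day media → acetonitrile deproteinization → UPLC-HRMS. ORN:CYSS ratio from isotope-normalized EIC areas, vs 0.1% DMSO; MTX references on each plate.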

[12] = CEETOX_H295R_MTT_cell_viability: Viability Assessment in the CeeTox HT-H295R MTT Assay (AID 2283718; active = hit-call score of the fitted dose curve at least 0.9, where 1 is the maximum; inactive = score below 0.9)
In short: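 H295R cells prestimulated 48 h with 10 uM forskolin, then exposed 48 h to test chemical (0.1% DMSO final). Viability by MTT (0.5 mg/ml, 4 h, 37 C), absorbance 570/650 nm; percent change versus DMSO, bidirectional fit.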

[13] = tested on: Thyroperoxidase (TPO), gene 445522; assay: CCTE_Simmons_GUA_TPO: CCTE's Guaiacol Assay for Thyroperoxidase (TPO) Inhibition, Simmons Lab (AID 2283750)
In short: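 Porcine thyroid microsomes (25 ug) in 200mM potassium phosphate, preincubated 30 s at 37C with compound (8 concentrations, 5 nM–87.5 uM) and 35mM guaiacol; 1mM H2O2 starts reaction. Absorbance change at 450nm over first 80 s; loss of signal versus DMSO, three replicates.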

Measured: AC50

CCOc1ccc(N)cc1
active: [1] 1.75 µM | [2] 28.4 µM

O=C(NC(=O)c1c(F)cccc1F)Nc1ccc(Cl)cc1
active: [1] 25.4 µM
inactive: [2]

Clc1cccc(Cl)c1
inactive: [3] | [4] | [5]

CN(C)C(=S)S
active: [6] 1.05 µM | [1] 30.8 µM | [2] 8.68 µM | [8] 12.4 µM | [9] 66.3 µM | [10] 75.9 µM | [11] 71.7 µM | [5] 0.00103 µM | [13] 250 µM
inactive: [3] | [4] | [7] | [12]

CC(C)O.CC(C)O.OCCN(CCO)CCO.OCCN(CCO)CCO.[Ti]
active: [10] 74.1 µM | [11] 72.4 µM
inactive: [3] | [6] | [7] | [8] | [9] | [5]

Oc1c(Cl)cc(Cl)cc1Cl
inactive: [3] | [4] | [6] | [7]
active: [8] 3.97 µM | [5] 19.1 µM

O=C(CBr)c1ccc(O)cc1
active: [1] 6.82 µM and 5.72 µM
inactive: [2]

Clc1cccc(Cl)c1Cl
active: [5] 0.00446 µM
inactive: [3] | [4] | [6] | [7]

O=C(N[C@H]1CN2CCC1CC2)c1ccc2c(c1)OCCO2
inactive: [3] | [4] | [6] | [5]

O=C(O)C1(c2ccc3c(c2)OC[C@H](Cc2ccc(-c4ccccc4)cc2)[C@H]3O)CCCC1
inactive: [3] | [4] | [7] | [5]
active: [1] 33.4 µM | [2] 13.3 µM | [8] 13.5 µM

CCCCCCCCCCCCc1cccc(S(=O)(=O)O)c1
inactive: [3] | [4] | [6] | [7] | [5]
active: [1] 39.4 µM | [2] 30.4 µM | [8] 53 µM
